# Active and inactive are the calls of the source. How the source made its calls: active means hit-call score of the fitted dose curve at least 0.9, where 1 is the maximum; inactive means score below 0.9.
# Experiment: ATG_VDRE_CIS: Attagene CIS-FACTORIAL HepG2 Assay for human Vitamin D Receptor Element (VDRE) (AID 2282968)
# Conditions: HepG2 VDRE cis-reporter transcription, actives raise or lower the signal
# Experimental: ATG_CIS is a cell-based, multiplexed-readout assay that uses HepG2, a human liver cell line, with measurements taken at 24 hours after chemical dosing in a 24-well plate.ATG_VDRE_CIS is one of 52 assay component(s) measured or calculated from the ATG_CIS assay. It is designed to make measurements of mRNA induction, a form of inducible reporter, as detected with fluorescence intensity signals by Reverse transcription polymerase chain reaction (RT-PCR) and Capillary electrophoresis technology.Data from the assay component ATG_VDRE_CIS was analyzed into 1 assay endpoint. This assay endpoint, ATG_VDRE_CIS, was analyzed with bidirectional fitting relative to DMSO as the negative control and baseline of activity. Using a type of inducible reporter, measures of mRNA for gain or loss-of-signal activity can be used to understand the reporter gene at the transcription factor-level as they relate to the gene VDR. Furthermore, this assay endpoint can be referred to as a primary readout, because this assay has produced multiple assay endpoints where this one serves a reporter gene function. To generalize the intended target to other relatable targets, this assay endpoint is annotated to the nuclear receptor intended target family, where the subfamily is non-steroidal.
# Human liver HepG2 cells are transiently transfected with multiple reporter transcription units (MRTUs) in 6-well plates using FuGene 6 reagent (Roche; 3 ml FuGene/1 mg DNA). The MRTU constructs are regulated by a cis-regulating element (promoter). […] A major difference between the CIS and TRANS system is that in CIS activities of endogenous TFs are measured, whereas the TRANS assay evaluates changes in activities of exogenous, chimeric NR-Gal4 proteins. […] At the end of 24 hour incubation, total RNA was isolated using TriZol reagent (Invitrogen). The isolated RNA is then reverse-transcribed using oligo(dT) primer and Mo-MLV reverse transcriptase (Invitrogen) with DNAse I (Ambion) treatment for 30 min. The one-tenth of the produced cDNA was amplified by PCR using Taq DNA polymerase (Invitrogen) and two reporter sequence-specific primers. The PCR products were fluorescently labeled by primer extension with 6-arboxyfluorescein (6-FAM) 5'-labeled reporter sequence-specific primer (2 min at 95 C, 20 s at 68 C and 10 min at 72 C) and these products were digested with 5U of HpaI (New England Biolabs) for 2h at 37 C. The fragments were purified using Qiaquick PCR columns (Qiagen), analyzed on an ABI 3130xL genetic analyzer (Applied Biosystems) with peak positions identified by using a set of X-rhodamine (ROX)-labeled MapMarker1000 molecular weight standards (BioVentures). The raw capillary electrophoresis data was processed using Attagraph software (Attagene).
Structure (SMILES),outcome,AC50
CN(C)c1ccc(O)c2c1C[C@H]1C[C@H]3[C@H](N(C)C)C(=O)C(C(N)=O)=C(O)[C@@]3(O)C(=O)C1=C2O,inactive,–
C=O,inactive,–
O=C(O)C[C@H](O)C[C@H](O)/C=C/c1c(C2CC2)nc2ccccc2c1-c1ccc(F)cc1,inactive,–
C=C(C)[C@@H]1CCC2=CC(=O)C[C@@H](C)[C@]2(C)C1,inactive,–
CC(c1cc2ccccc2s1)N(O)C(N)=O (stereo not given),inactive,–
CCCCCCCCCCCCCCCCCC(=O)OCC(CC)CCCC (stereo not given),inactive,–
COC(=O)c1ccc(C)cc1,inactive,–
CC(=O)OCCOC(C)=O,inactive,–
O=c1cc(-c2ccccc2)oc2cc(O)cc(O)c12,inactive,–
O=S(=O)(O)c1ccc(O)c2ncccc12,inactive,–
CN(C)CCOCCN(C)C,inactive,–
C=CC(=O)OCC(O)COc1ccccc1 (stereo not given),–,26.2 µM (active)
COC(=O)OC,inactive,–
c1ccc2[nH]ccc2c1,inactive,–
N#Cc1nc(Cl)c(Cl)c(Cl)c1Cl,–,4.14 µM (active)
CC(=O)C(C)=O,inactive,–
CCC(C)CCCC(C)(C)O (stereo not given),inactive,–
CC(C)C1CCC(O)CC1 (stereo not given),inactive,–
CCCCO,inactive,–
CCOC(=O)c1ccccc1OC,inactive,–

Structure (SMILES),outcome,AC50
CCC(C)(O)CCC=C(C)C (stereo not given),inactive,–
CCCCCCOC(=O)CCCCC,inactive,–
CC(C)(CO)[N+](=O)[O-],inactive,–
CC(O)C(C)O (stereo not given),inactive,–
Nc1cc([N+](=O)[O-])ccc1Cl,inactive,–
[Ca+2],inactive,–
CCCCCCCCCCCCCOS(=O)(=O)O,inactive,–
CC(C)=CCO,inactive,–
CCCCCC=CCC(=O)OC,inactive,–
Nc1ccc(F)c([N+](=O)[O-])c1,inactive,–
COc1cccc(OC)c1,inactive,–
CC(C)(COC(=O)c1ccccc1)COC(=O)c1ccccc1,–,45.8 µM (active)
NCCOCCO,inactive,–
CC(C)c1cccc(O)c1,inactive,–
CC(=O)[O][Al][O]C(C)=O,inactive,–
CCN(CC)CCOC(=O)c1ccc(N)cc1,inactive,–
CC(=O)OCc1ccc2c(c1)OCO2,inactive,–
CSc1nnc(C(C)(C)C)c(=O)[nH]1,inactive,–
Cc1ccc(C=O)s1,inactive,–
C=CC(=O)NCOCC(C)C,–,34.3 µM (active)

# Source: PubChem BioAssay (EPA / NIEHS)
